Screening data: PubChem, National Center for Advancing Translational Sciences (NCATS)
The list is not random: actives were taken first. Their share in the collection is about 18%.
LDHA block – qHTS assay for inhibitors of human lactate dehydrogenase | L-lactate dehydrogenase A chain (Homo sapiens), P00338 | 480,000 tested, 0.15% active | purified LDHA, NADH/diaphorase-resazurin fluorescence; hits give low values | activity change, % (values are at about 110 or 230 µM) | AID 1347041, 2019; in the data active means activity change below about -30%; inconclusive means mostly about -25% to -30%;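 further: plate controls were DMSO wells for no effect and wells without enzyme for full effect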
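Remaining NADH was detected by diaphorase (0.133 mg/mL) converting 37 µM resazurin to fluorescent resorufin, read at 0 and 20 minutes. The preceding 5-minute room-temperature reaction used 2 nM LDHA, 0.2 mM sodium pyruvate and 0.06 mM NADH at pH 7.4.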
TDP1 cell CPT – qHTS for Inhibitors of human tyrosyl-DNA phosphodiesterase 1 (TDP1): qHTS in cells in presence of CPT. chicken DT40 Tdp1-/-;hTDP1 cells + 20 nM CPT, ATP luminescence, 48 h. Potency, µM (doses to about 46.2 µM), without a hit: at the highest dose activity change, negative = growth inhibition, most hits filed as inhibitors. 420,000 tested, 12% active. AID 686979, 2013; further: potency means the concentration at half of the fitted maximal effect; nearly all actives have a fitted effect of over 55% in size
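Chicken DT40 Tdp1-/- cells stably complemented with human TDP1 were seeded at 400 cells/well in medium containing 20 nM camptothecin, exposed to pin-transferred compounds, and grown at 37 °C for at least 48 hr. Viability was read as ATP luminescence.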
RORgamma inh – qHTS for inhibitors of ROR gamma transcriptional activity. Potency, µM (titrated, usually from 53.6 µM), for inactives: top-dose activity change, negative = inhibition, most hits filed as inhibitors. Drosophila S2 Gal4-RORgamma UAS-luciferase reporter, 20 h. Nuclear receptor ROR-gamma (Mus musculus), P51450. 310,000 tested, 5.4% active; further: potency means the concentration at half of the fitted maximal effect; nearly all actives have a fitted effect of over 60% in size
Target sequence (P51450 whole entry, looked up, the tested form may be a part): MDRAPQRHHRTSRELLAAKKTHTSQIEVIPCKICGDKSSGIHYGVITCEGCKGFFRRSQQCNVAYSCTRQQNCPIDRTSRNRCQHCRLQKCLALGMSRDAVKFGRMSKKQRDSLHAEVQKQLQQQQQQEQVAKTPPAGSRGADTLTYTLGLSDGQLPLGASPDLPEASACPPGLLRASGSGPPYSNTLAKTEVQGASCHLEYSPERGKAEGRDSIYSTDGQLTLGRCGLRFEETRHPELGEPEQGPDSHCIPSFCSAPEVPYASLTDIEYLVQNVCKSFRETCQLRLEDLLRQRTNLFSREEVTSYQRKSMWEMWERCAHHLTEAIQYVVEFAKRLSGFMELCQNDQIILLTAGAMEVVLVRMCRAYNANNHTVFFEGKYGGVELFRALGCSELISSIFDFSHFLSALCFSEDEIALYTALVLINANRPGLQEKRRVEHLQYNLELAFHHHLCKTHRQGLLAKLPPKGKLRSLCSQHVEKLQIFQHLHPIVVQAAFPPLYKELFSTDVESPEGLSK
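Stable Schneider cell line, Gal4 DNA-binding domain fused to ROR gamma, UAS-luciferase. Cmpd 1 hr RT → CuSO4 700 uM final → 20 hr RT → luciferase reagent 10 min → luminescence.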
DT40 TDP1 no CPT – qHTS for Inhibitors of human tyrosyl-DNA phosphodiesterase 1 (TDP1): qHTS in cells in absence of CPT | DT40 Tdp1-/- hTDP1 cells, no CPT, ATP luminescence, 48 h | 420,000 tested, 15% active | Potency, µM (top dose mostly 46.2 µM), for inactives: at the top dose activity change, negative = growth inhibition, usual class: inhibitors; further: potency means the concentration at half of the fitted maximal effect; nearly all actives have a fitted effect of over 55% in size
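Seeded 400 DT40-hTDP1 cells/well (vehicle DMSO, no 20 nM CPT); pinned compounds; ≥48 hr at 37 °C; CellTiter-Glo luminescence as viability measure.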
IL-1B inflam inh – qHTS for Inhibitors of Inflammasome Signaling: IL-1-beta AlphaLISA Primary Screen; THP-1 LPS/ATP IL-1B secretion, AlphaLISA, 16 h; hits give low values; activity change, % at 57.5 µM; 360,000 tested, 4.7% active; AID 743279, 2014; in the data active means activity change below about -50%; inconclusive means mostly about -30% to -49%
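THP-1 cells pretreated 1 hr with compounds (up to 57.5 uM final), then stimulated with LPS (250 ng/mL final) plus ATP (1.25 mM final); secreted IL-1B measured by AlphaLISA after 16 hr, decreased signal indicating inhibition.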
Gal4-VP16 FLuc – VP16 counterscreen qHTS for inhibitors of ROR gamma transcriptional activity | Potency, µM (top dose mostly 53.6 µM), for the others: top-dose activity, negative = inhibition, most hits filed as inhibitors | Drosophila S2 Gal4-VP16 UAS-luciferase, luminescence, 20 h | AID 2546, 2010 | 310,000 tested, 3.5% active;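 further: Gal4-VP16 expression switched on by copper sulfate through the metallothionein promoter; potency means the concentration at half of the fitted maximal effect; nearly all actives have a fitted effect of over 50% in size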
Starred values were filed as active, the others as inactive; ? = inconclusive; · = no result shown; ! = not confirmed by another sample. Unless noted, the call rests on the fitted dose curve; in most records, active means well fitted curve in the direction sought with a large enough effect; inconclusive means small, poorly fitted or top-dose-only effect, or another doubt; inactive means no such curve, though single readings can be large; an effect the other way counts as inactive or inconclusive. Unless noted, on the % scale 0 is the no-effect control and ±100 the full control effect.

SMILES	LDHA block	TDP1 cell CPT	RORgamma inh	DT40 TDP1 no CPT	IL-1B inflam inh	Gal4-VP16 FLuc
Cc1cccc(Oc2ccc(S(=O)(=O)N3CCCCC3)cc2NC(=O)c2ccncc2)c1	1	·	·	·	·	·
CCn1c(N2CCN(S(=O)(=O)CC)CC2)nc2ccccc21	-4	5%	-17%	0%	26	-11%
S=C(NCc1ccccc1)Nc1nccs1	-4	5.2µM*	0.89µM*	4.6µM*	51	1.3µM*
Cc1cccc(N(CC(=O)Nc2ccccc2-c2ccccc2)S(=O)(=O)c2ccccc2)c1C	-7	?	31%	23µM*	-5	?
CCOC(=O)c1c(NC(=O)OC)sc2c1CCC2	-1	-9%	-1%	-1%	7	2%
CN(C(=O)c1cccc(NC(=O)Cc2ccc(NC(=O)C3CCN(C(=O)c4ccccc4)CC3)cc2)c1)C1CCCCC1	-11	23µM*	·	?	57	·
CC(=O)N1c2ccc(S(=O)(=O)NCC3CCC(C(=O)NC4CCC(C)CC4)CC3)cc2CC1C (stereo not drawn)	-1	?	31%	-24%	31	1%
CCOC(=O)C1CCCN(C(=O)c2ccc3c(c2)N(Cc2ccccc2)C(=O)c2ccccc2S3(=O)=O)C1 (stereo not drawn)	-3	?	·	?	·	·
O=C1C(=O)c2c(C(=O)c3ccccc3)coc2-c2ccccc21	39	3.3µM*	6.3µM*	2.1µM*	?	3.5µM*
COCCn1c(N)c(C(=S)NC(=O)c2cccs2)c(=O)[nH]c1=O	1	10µM*	6%	?	-9	-10%
CC1=C(C(=O)N2CCOCC2)CC(CC(=O)NCc2ccco2)C(=O)N1CCC1=CCCCC1 (stereo not drawn)	0	-10%	·	?	-15	·
COc1cc(/C=N/NC(=O)C23CC4CC(CC(C4)C2)C3)cc(Br)c1O	-2	22%	8%	-30%	19	4%
CC(C)C(=O)NC(C)c1ccc2c(c1)CCCC2 (stereo not drawn)	4	·	·	·	·	·
CCNC(=O)c1c(NC(=O)C2COc3ccccc3O2)sc2c1CCCC2 (stereo not drawn)	-6	?	?	?	26	11µM*
Cc1ccc2nc(C3CCN(S(=O)(=O)c4ccc5ccccc5c4)CC3)[nH]c2c1	-2	?	19%	?	-69*	0%
CCN(c1ccccc1)S(=O)(=O)c1ccc(C(=O)N2CCN(c3ccccc3)CC2)cc1	-2	?	·	21µM*	0	·
CC(=O)c1cccc(NC(=O)C2Cc3c(-c4ccco4)ccnc3O2)c1 (stereo not drawn)	-9	?	·	16µM*	0	·
CCOC(=O)[C@H]1[C@H]2COc3ccc(OC)cc3[C@@H]2N2C(=O)CN(Cc3ccco3)C(=O)[C@@]12C	-3	?	·	-26%	-18	·
CCc1nc(N2CCOCC2)c(C#N)c2c1COC(C)(C)C2	0	?	0%	?	-12	-3%
O=C(Nc1ccccc1N1CCCCC1)c1ccc(F)cc1	-3	?	0%	?	23	9%
COc1ccccc1C(=O)C1CCCN(C(=O)CCC(=O)c2ccccc2)C1 (stereo not drawn)	-2	10µM*	35%	29µM*	5	-16%
Cc1ccc2nc(C)c(C(=O)N/N=C/c3cccs3)n2c1	-7	?	11µM*	?	0	-2%
CC(NC(=O)Cc1ccc(-c2ccccc2)cc1)c1ccccc1 (stereo not drawn)	-8	26µM*	12%	?	-22	-11%
CC(=O)c1c(N2CCN(c3ccc(F)cc3)CC2)nc(=S)n(Cc2ccccc2)c1C	-1	?	?	?	?	-27%
Cc1ccnn1CCC(=O)N1CCCC(Nc2ccc(F)c(F)c2)C1 (stereo not drawn)	2	-7%	13%	?	0	5%
SMILES	LDHA block	TDP1 cell CPT	RORgamma inh	DT40 TDP1 no CPT	IL-1B inflam inh	Gal4-VP16 FLuc
COc1ccccc1NC(=O)c1nnn(CC(=O)Nc2cccc(SC)c2)c1N	-4	1%	6.3µM*	0%	10	?
COc1ccc(-c2csc(NC(=O)CC(NC(C)=O)c3ccccc3)n2)cc1OC (stereo not drawn)	-6	?	13%	?	-27	-2%
Cc1ccc(Cn2c(CO)cnc2SCC(=O)Nc2cccc(F)c2)cc1	0	-16%	·	-5%	·	·
CCOC(=O)C1(Cc2cccc(Cl)c2)CCCN(C(=O)c2ccco2)C1 (stereo not drawn)	-6	?	0%	?	9	-1%
CCCCn1nc(C(=O)NCC(F)(F)F)c2ccccc2c1=O	-6	·	·	·	·	·
C[C@@H]1CCCCO[C@@H](CN(C)C(=O)Cc2ccccc2)[C@@H](C)CN([C@H](C)CO)C(=O)c2cc(N(C)C)ccc2O1	-3	-12%	·	-23%	-4	·
COc1cc(-c2noc(C)c2C#Cc2ccsc2)cc(OC)c1OC	-1	0.71µM*!	-2%	0.92µM*	72	-7%
CCn1c(SC(C(=O)N2CCOCC2)c2ccccc2)nnc1-c1ccccc1OC (stereo not drawn)	-5	·	·	·	·	·
Cc1ccc(-c2cn3c(n2)sc2cc(C(=O)NC4CCCCC4)ccc23)cc1	1	4.1µM*	·	4.6µM*	·	·
Cn1c(SCc2cccnc2)nc2c(c1=O)SCC2	-8	-3%	18%	8%	13	-7%
COc1ccc(NC(=O)CSc2ccc(F)cc2)cc1S(=O)(=O)N1CCCCC1	-1	21µM*	?	-85%	-5	4%
CC(C)c1ccc(C(=O)Nc2ccc(CN3CCOCC3)cc2)cc1	-10	?	-21%	?	-55*	?
